Measured values as given in the supplement of paper PMC11001985.
Unmarked numbers belong to inactive results.

Compound: C#CCNC(=O)CCSSCCC(=O)NCCc1ccc(C=O)c(C=O)c1
Test: lysine labeling ratio R10:1 (500 µM / 50 µM probe), SILAC-ABPP in living cells; higher = lower intrinsic lysine reactivity toward the probe, active = 2 or less
Conditions: HeLa; probe concentrations 500 vs 50 µM
How it was run: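 SILAC light and heavy living HeLa cells in PBS at room temperature were labelled with 50 µM or 500 µM of an alkyne-tagged, disulfide-linked lysine probe, with forward and reverse label swaps. Mixed lysates were clicked to biotin-azide, trypsin-digested, captured on neutravidin, DTT-released, alkylated and analysed by LC-MS/MS on a TIMS-TOF Pro. R is the filtered median high-probe/low-probe MS1 peptide ratio per lysine, then the median across forward and reverse replicates. Ratios are capped at 20.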

Chain of UniProt Q8WUM4 (Q8WUM4 whole entry): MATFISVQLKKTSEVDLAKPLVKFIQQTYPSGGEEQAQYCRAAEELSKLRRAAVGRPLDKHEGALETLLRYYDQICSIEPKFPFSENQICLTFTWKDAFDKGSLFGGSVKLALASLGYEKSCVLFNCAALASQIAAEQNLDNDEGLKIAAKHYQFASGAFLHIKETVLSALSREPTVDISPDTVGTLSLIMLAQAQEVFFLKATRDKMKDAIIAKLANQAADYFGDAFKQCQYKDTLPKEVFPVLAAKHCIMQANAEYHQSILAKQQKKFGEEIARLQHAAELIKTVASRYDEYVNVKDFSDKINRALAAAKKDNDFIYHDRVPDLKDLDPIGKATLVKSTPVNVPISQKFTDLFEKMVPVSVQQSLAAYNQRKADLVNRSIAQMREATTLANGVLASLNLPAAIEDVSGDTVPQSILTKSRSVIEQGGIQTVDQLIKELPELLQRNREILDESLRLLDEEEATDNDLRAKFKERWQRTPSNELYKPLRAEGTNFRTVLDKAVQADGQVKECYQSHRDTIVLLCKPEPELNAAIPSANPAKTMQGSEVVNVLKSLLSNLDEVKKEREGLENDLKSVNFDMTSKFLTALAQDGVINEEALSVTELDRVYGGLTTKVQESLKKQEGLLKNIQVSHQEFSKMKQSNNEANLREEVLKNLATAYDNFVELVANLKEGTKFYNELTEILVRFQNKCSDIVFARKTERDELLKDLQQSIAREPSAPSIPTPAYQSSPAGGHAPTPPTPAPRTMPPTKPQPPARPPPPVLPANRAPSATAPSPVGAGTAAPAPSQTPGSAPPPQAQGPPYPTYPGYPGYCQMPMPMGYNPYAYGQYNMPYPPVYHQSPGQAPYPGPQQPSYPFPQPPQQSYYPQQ
Chain of UniProt O75083 (O75083 whole entry): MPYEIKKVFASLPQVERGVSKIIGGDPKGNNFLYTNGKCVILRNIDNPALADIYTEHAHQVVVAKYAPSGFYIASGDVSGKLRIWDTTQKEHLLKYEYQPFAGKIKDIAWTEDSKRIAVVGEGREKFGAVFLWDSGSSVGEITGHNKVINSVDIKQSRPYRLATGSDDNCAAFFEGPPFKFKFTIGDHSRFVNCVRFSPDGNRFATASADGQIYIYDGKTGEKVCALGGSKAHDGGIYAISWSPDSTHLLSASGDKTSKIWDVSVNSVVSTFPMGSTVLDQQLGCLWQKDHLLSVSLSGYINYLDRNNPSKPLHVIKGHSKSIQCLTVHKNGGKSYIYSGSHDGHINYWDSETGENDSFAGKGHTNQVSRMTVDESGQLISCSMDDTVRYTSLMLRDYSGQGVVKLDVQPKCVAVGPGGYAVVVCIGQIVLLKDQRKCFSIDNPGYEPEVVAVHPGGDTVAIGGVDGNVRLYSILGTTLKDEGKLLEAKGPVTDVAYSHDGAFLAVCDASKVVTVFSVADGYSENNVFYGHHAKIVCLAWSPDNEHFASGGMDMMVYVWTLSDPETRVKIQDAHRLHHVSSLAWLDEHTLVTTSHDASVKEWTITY
Chain of UniProt Q9HCU4 (Q9HCU4 whole entry): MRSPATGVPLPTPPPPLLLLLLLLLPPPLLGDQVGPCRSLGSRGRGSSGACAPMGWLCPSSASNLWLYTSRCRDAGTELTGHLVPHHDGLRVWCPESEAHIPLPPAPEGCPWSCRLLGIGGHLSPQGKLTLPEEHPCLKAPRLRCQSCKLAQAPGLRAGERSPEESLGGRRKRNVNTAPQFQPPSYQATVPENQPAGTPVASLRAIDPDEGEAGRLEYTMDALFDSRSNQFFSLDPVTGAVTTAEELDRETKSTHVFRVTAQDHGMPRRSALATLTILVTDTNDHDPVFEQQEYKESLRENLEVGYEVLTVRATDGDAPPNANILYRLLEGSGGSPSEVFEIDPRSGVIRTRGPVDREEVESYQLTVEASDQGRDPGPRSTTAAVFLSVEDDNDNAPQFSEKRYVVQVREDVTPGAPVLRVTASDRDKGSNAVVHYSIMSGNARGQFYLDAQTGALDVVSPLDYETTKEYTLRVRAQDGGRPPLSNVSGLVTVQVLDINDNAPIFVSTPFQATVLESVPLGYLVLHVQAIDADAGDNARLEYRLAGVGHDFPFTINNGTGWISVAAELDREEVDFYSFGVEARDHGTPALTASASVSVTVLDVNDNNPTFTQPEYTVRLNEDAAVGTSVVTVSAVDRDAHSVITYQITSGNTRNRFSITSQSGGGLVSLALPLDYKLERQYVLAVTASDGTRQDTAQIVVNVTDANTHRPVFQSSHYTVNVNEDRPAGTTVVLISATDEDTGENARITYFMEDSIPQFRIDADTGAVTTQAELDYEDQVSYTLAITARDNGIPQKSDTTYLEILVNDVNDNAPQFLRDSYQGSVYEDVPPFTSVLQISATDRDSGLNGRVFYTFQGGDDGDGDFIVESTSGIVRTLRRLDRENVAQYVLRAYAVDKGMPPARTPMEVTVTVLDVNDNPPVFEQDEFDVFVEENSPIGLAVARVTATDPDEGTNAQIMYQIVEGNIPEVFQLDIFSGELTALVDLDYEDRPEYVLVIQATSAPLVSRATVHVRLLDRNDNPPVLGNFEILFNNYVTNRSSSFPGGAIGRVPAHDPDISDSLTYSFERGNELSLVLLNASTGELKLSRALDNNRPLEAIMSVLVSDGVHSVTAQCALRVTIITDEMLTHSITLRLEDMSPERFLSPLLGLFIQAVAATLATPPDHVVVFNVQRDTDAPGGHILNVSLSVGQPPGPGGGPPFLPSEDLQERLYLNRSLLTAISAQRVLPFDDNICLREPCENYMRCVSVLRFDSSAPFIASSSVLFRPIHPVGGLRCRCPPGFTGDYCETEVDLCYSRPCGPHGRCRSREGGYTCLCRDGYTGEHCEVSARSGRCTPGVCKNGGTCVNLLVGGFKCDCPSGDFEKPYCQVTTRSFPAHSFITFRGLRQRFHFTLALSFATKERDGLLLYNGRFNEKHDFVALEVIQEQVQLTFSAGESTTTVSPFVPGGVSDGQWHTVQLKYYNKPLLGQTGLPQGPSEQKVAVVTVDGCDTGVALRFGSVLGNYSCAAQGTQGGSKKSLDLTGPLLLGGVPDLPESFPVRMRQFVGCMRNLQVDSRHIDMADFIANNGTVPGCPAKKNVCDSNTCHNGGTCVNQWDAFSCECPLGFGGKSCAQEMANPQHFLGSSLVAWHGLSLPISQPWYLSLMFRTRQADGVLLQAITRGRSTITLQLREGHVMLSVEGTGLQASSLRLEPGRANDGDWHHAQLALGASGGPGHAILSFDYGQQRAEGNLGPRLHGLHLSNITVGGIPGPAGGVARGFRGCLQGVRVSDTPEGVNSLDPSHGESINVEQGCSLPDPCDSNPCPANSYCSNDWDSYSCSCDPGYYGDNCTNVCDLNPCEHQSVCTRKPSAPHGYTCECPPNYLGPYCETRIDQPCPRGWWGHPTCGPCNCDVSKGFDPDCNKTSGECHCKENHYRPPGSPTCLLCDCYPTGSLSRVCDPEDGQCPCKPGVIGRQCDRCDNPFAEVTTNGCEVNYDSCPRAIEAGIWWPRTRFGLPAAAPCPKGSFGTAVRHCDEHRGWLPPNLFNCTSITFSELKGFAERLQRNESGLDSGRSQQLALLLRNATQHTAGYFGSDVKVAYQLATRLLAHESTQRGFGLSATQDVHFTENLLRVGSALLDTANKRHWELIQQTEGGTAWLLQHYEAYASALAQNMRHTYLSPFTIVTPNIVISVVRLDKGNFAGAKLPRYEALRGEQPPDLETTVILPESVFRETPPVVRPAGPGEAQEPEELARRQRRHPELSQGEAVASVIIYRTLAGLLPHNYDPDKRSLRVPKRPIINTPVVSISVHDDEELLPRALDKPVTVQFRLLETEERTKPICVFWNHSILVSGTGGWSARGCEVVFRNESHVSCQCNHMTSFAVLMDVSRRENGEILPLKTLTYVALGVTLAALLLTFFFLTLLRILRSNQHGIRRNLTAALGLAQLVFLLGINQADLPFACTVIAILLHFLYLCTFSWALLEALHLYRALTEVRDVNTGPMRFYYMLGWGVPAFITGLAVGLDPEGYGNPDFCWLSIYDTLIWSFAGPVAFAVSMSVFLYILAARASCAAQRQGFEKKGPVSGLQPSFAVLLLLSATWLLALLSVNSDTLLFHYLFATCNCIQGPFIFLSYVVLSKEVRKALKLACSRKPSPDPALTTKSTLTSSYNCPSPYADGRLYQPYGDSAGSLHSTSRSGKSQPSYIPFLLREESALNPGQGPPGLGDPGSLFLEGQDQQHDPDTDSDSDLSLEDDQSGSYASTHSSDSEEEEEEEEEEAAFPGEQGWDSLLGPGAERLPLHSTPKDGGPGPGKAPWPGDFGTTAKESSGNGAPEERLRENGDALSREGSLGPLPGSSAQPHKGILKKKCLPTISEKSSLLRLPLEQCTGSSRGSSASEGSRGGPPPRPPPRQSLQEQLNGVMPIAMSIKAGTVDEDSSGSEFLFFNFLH
Chain of UniProt O14818 (O14818 whole entry): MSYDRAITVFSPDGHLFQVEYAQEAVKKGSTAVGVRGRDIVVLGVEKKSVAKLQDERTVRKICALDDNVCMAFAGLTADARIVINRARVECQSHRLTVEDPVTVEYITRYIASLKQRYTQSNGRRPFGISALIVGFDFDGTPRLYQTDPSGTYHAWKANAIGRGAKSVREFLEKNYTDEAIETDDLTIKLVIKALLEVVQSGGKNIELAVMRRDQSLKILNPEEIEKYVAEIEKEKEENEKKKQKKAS
Chain of UniProt P09601 (P09601 whole entry): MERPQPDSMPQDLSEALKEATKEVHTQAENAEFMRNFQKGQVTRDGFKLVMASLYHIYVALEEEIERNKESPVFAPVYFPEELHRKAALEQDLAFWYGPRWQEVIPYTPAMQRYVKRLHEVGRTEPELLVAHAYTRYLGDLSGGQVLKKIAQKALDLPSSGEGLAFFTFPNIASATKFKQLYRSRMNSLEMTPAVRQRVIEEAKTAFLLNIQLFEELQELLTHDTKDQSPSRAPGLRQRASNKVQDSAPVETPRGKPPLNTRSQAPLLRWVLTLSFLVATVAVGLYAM

Question: With “HMOX1 (lysine site: K243) (UniProt P09601)” as the target, how does the “lysine labeling ratio R10:1” value read?
Answer: 1.07 (active)

Question: “FKBP4 (lysine site: K274) (UniProt Q02790)” was tested. Which “lysine labeling ratio R10:1” value did it give?
Answer: 2.78

Question: With “DSC2 (lysine site: K381) (UniProt Q02487)” as the target, how does the “lysine labeling ratio R10:1” value read?
Answer: 1.71 (active)

Question: With UniProt P55145 (lysine site: K45) as the target, how does the “lysine labeling ratio R10:1” value read?
Answer: 4

Question: How did the “lysine labeling ratio R10:1” value turn out when “PDCD6IP (lysine site: K303) (UniProt Q8WUM4)” was run?
Answer: 2.47

Question: How did the “lysine labeling ratio R10:1” value turn out when “JPT2 (lysine site: K90) (UniProt Q9H910)” was run?
Answer: 5.53

Question: “PSMA7 (lysine site: K28) (UniProt O14818)” was tested. Which “lysine labeling ratio R10:1” value did it give?
Answer: 2.85

Question: Which “lysine labeling ratio R10:1” value does the source give for “HSPA9 (lysine site: K300) (UniProt P38646)” here?
Answer: 2.25

Question: Which “lysine labeling ratio R10:1” value does the source give for “SPTBN1 (lysine site: K1939) (UniProt Q01082)” here?
Answer: 3.41

Question: How did the “lysine labeling ratio R10:1” value turn out when UniProt Q9BTX1 (lysine site: K628) was run?
Answer: 5.32

Question: How did the “lysine labeling ratio R10:1” value turn out when “MSN (lysine site: K313) (UniProt P26038)” was run?
Answer: 5.6

Question: For “SPTBN2 (lysine site: K1874) (UniProt O15020)”, which “lysine labeling ratio R10:1” value is on record?
Answer: 5.9

Question: How did the “lysine labeling ratio R10:1” value turn out when “IGSF8 (lysine site: K194) (UniProt Q969P0)” was run?
Answer: 1 (active)

Question: With “FN1 (lysine site: K2027) (UniProt P02751)” as the target, how does the “lysine labeling ratio R10:1” value read?
Answer: 13

Question: Which “lysine labeling ratio R10:1” value does the source give for “ITGA6 (lysine site: K586) (UniProt P23229)” here?
Answer: 12.8

Question: With “EPHB4 (lysine site: K474) (UniProt P54760)” as the target, how does the “lysine labeling ratio R10:1” value read?
Answer: 0.746 (active)

Question: Which “lysine labeling ratio R10:1” value does the source give for “PDCD6IP (lysine site: K313) (UniProt Q8WUM4)” here?
Answer: 2.29

Question: With “HNRNPC (lysine site: K94) (UniProt P07910)” as the target, how does the “lysine labeling ratio R10:1” value read?
Answer: 3.25

Question: Which “lysine labeling ratio R10:1” value does the source give for “LMO7 (lysine site: K305) (UniProt Q8WWI1)” here?
Answer: 3.84

Question: For “FRAS1 (lysine site: K3093) (UniProt Q86XX4)”, which “lysine labeling ratio R10:1” value is on record?
Answer: 3.29

Question: “FZD5 (lysine site: K113) (UniProt Q13467)” was tested. Which “lysine labeling ratio R10:1” value did it give?
Answer: 1.57 (active)

Question: “L1CAM (lysine site: K62) (UniProt P32004)” was tested. Which “lysine labeling ratio R10:1” value did it give?
Answer: 2.25

Question: Which “lysine labeling ratio R10:1” value does the source give for “CPM (lysine site: K338) (UniProt P14384)” here?
Answer: 4.51

Question: “FAT4 (lysine site: K4224) (UniProt Q6V0I7)” was tested. Which “lysine labeling ratio R10:1” value did it give?
Answer: 5.49

Question: Which “lysine labeling ratio R10:1” value does the source give for UniProt Q9UHN6 (lysine site: K1177) here?
Answer: 6.32

Question: How did the “lysine labeling ratio R10:1” value turn out when “ALDOA (lysine site: K14) (UniProt P04075)” was run?
Answer: 5.1

Question: “NEGR1 (lysine site: K52) (UniProt Q7Z3B1)” was tested. Which “lysine labeling ratio R10:1” value did it give?
Answer: 4.69

Question: “PTGFRN (lysine site: K752) (UniProt Q9P2B2)” was tested. Which “lysine labeling ratio R10:1” value did it give?
Answer: 3.57

Question: Which “lysine labeling ratio R10:1” value does the source give for “ADAM9 (lysine site: K290) (UniProt Q13443)” here?
Answer: 2.64

Question: Which “lysine labeling ratio R10:1” value does the source give for UniProt Q15149 (lysine site: K1401) here?
Answer: 3.7

Question: How did the “lysine labeling ratio R10:1” value turn out when “CELSR2 (lysine site: K2176) (UniProt Q9HCU4)” was run?
Answer: 4.05

Question: “TUBA1A (lysine site: K338) (UniProt Q71U36)” was tested. Which “lysine labeling ratio R10:1” value did it give?
Answer: 2 (active)

Question: With UniProt Q15149 (lysine site: K1923) as the target, how does the “lysine labeling ratio R10:1” value read?
Answer: 1.36 (active)

Question: For “PABPC1 (lysine site: K512) (UniProt P11940)”, which “lysine labeling ratio R10:1” value is on record?
Answer: 3.06

Question: How did the “lysine labeling ratio R10:1” value turn out when “RPS19 (lysine site: K144) (UniProt P39019)” was run?
Answer: 1.75 (active)

Question: “DSG2 (lysine site: K72) (UniProt Q14126)” was tested. Which “lysine labeling ratio R10:1” value did it give?
Answer: 2.67

Question: With “H2AFY (lysine site: K18) (UniProt O75367)” as the target, how does the “lysine labeling ratio R10:1” value read?
Answer: 3.07

Question: How did the “lysine labeling ratio R10:1” value turn out when UniProt Q12891 (lysine site: K148) was run?
Answer: 1.46 (active)

Question: WDR1 (lysine site: K7) (UniProt O75083) was tested. Which “lysine labeling ratio R10:1” value did it give?
Answer: 0.76 (active)

Question: “ROR2 (lysine site: K113) (UniProt Q01974)” was tested. Which “lysine labeling ratio R10:1” value did it give?
Answer: 6.49
